A short description of test [1]: ATG_CRE_CIS: Attagene CIS-FACTORIAL HepG2 Assay for human cAMP Responsive Element (CRE) binding protein 3 (AID 2282926). The following applies: HepG2 CRE cis-reporter, Attagene multiplexed mRNA; actives raise or lower the signal. An outline of the steps:
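Endogenous transcription factor activity read via CRE-regulated reporter transcripts in transfected HepG2 cells. After 24 h exposure, RNA was reverse-transcribed, amplified, fluorescently labelled and sized by capillary electrophoresis; gain or loss fitted against DMSO.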

Test [2] addresses CCAAT/enhancer-binding protein beta (Homo sapiens) (UniProt P17676). In words: ATG_C_EBP_CIS: Attagene CIS-FACTORIAL HepG2 Assay for human CCAAT/Enhancer Binding Protein (C/EBP) beta (AID 2282927). The following applies: HepG2 Attagene cis-factorial transcription factor reporter; actives raise or lower the signal. A digest of the protocol: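 Transiently transfected HepG2 (MRTU library, endogenous TF-driven promoters); 24 h dosing; total RNA → oligo(dT) RT → PCR → 6-FAM primer extension → HpaI digest → CE; fit bidirectionally vs DMSO.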

The nature of test [3]: ATG_CMV_CIS: Attagene CIS-FACTORIAL HepG2 Assay for human CMV (Internal Marker) (AID 2282928).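 Further: endpoint acts as a background internal control marker rather than a target.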 Particulars: HepG2 CMV promoter reporter, transcription factor profiling; actives raise or lower the signal. A digest of the protocol:
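24 h chemical treatment, HepG2 with transient multi-reporter transfection; RNA → oligo(dT) RT → PCR → 6-FAM extension → HpaI digest → CE fluorescence. Bidirectional fit, DMSO negative control.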

A short description of test [4]: ATG_AP_1_CIS: Attagene CIS-FACTORIAL HepG2 Assay for human Activator Protein 1 (AP-1) (AID 2282931). The following applies: HepG2 Attagene cis-factorial AP-1 reporter mRNA; actives raise or lower the signal. An outline of the steps:
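Bidirectional concentration-response fitting against DMSO controls. Underlying signal: reporter mRNA from cis-promoter constructs in transiently transfected HepG2, measured after 24 h by RT-PCR and capillary electrophoresis.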

A short description of test [5]: ATG_AP_2_CIS: Attagene CIS-FACTORIAL HepG2 Assay for human Activator Protein 2 (AP-2) (AID 2282932). Particulars: HepG2 AP-2 cis-reporter, Attagene transcription factor profiling; actives raise or lower the signal. A digest of the protocol: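 Read-out: fluorescent reporter mRNA via RT-PCR and capillary electrophoresis, 24 h post-dose in transiently transfected HepG2. Endogenous factors drive cis-promoter reporters; gain or loss of signal fitted bidirectionally against DMSO.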

Test [6] is described as follows: ATG_BRE_CIS: Attagene CIS-FACTORIAL HepG2 Assay for human Bone Morphogenetic Protein (BMP) Response Element (BRE) (AID 2282933). The following applies: HepG2 BMP response element reporter, Attagene transcription factor profiling; actives raise or lower the signal. An outline of the steps:
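Endogenous transcription factor activity at a BMP response element was monitored in transfected HepG2 cells 24 h after dosing. Fluorescent RT-PCR products were resolved by capillary electrophoresis, and activity was fitted in both directions versus DMSO.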

The target of test [7] is Retinoic acid receptor alpha (Homo sapiens) (UniProt P10276). In words: ATG_DR5_RAR_CIS: Attagene CIS-FACTORIAL HepG2 Assay for human Retinoic Acid Receptor Alpha (RARE), DR5 submotif (AID 2282934).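 On AC50: reporter responds to endogenous RAR alpha beta and gamma in HepG2 not RARA alone.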 Particulars: HepG2 Attagene cis-factorial RARE DR5 reporter, mRNA; actives raise or lower the signal. A digest of the protocol:
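Read-out: DR5-driven reporter transcript measured by RT-PCR, 6-FAM primer extension, HpaI digest and capillary electrophoresis. Human HepG2 liver cells carry transiently transfected cis-element reporter constructs; dosing lasts 24 h. Gain or loss of signal fitted against DMSO baseline.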

The target in test [8] is Transcription factor E2F1 (Homo sapiens) (UniProt Q01094). In words: ATG_E2F_CIS: Attagene CIS-FACTORIAL HepG2 Assay for human E2F Transcription Factor 1 (AID 2282935). The following applies: HepG2 Attagene cis-reporter, E2F reporter RNA transcripts; actives raise or lower the signal. A digest of the protocol:
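Transient MRTU transfection of HepG2; 24 h compound exposure; RNA → oligo(dT) RT → PCR → FAM label → HpaI cut → CE fluorescence. Gain/loss of signal fit against DMSO.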

Test [9] can be described thus: ATG_E_Box_CIS: Attagene CIS-FACTORIAL HepG2 Assay for human Enhancer Box (E-box) (AID 2282936). Particulars: HepG2 E-box cis-reporter transcription, actives raise or lower the signal. An outline of the steps: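 Transiently transfected HepG2, endogenous TF-driven reporters, 24 h dosing. Readout: RT-PCR plus capillary electrophoresis of fluorescent reporter fragments. Gain or loss of signal fitted bidirectionally against DMSO baseline.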

Test [10] can be described thus: ATG_EGR_CIS: Attagene CIS-FACTORIAL HepG2 Assay for human Early Growth Response 1 (EGR1) (AID 2282938). Particulars: HepG2 Attagene CIS-FACTORIAL EGR reporter mRNA; actives raise or lower the signal. A digest of the protocol:
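Cell-based multiplex transcription assay: HepG2 carrying transfected cis-element reporter units, 24 h chemical treatment. Fluorescence from capillary electrophoresis of RT-PCR products gives mRNA levels; fitting is bidirectional relative to DMSO.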

Test [11] can be described thus: ATG_M_19_CIS: Attagene CIS-FACTORIAL HepG2 Assay for M19 Transcription Factor (Internal Marker) (AID 2282939). Particulars: HepG2 Attagene CIS-FACTORIAL M19 internal marker reporter; actives raise or lower the signal. An outline of the steps: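 Background-control endpoint from a multiplexed HepG2 reporter panel. Cells carrying cis-regulated reporter constructs are treated 24 h, then reporter transcripts are amplified, fluorescently labelled and sized by capillary electrophoresis. DMSO defines baseline.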

The nature of test [12]: ATG_Ets_CIS: Attagene CIS-FACTORIAL HepG2 Assay for human Erythroblast Transformation Specific (ETS) (AID 2282941). Particulars: HepG2 ETS cis-reporter transcription, actives raise or lower the signal. An outline of the steps:
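Cis-regulated reporter mRNA induction in HepG2 (transient transfection), 24 h exposure, RT-PCR plus capillary electrophoresis detection; DMSO serves as negative control and baseline.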

Test [13] deals with Hepatocyte nuclear factor 3-beta (Homo sapiens) (UniProt Q9Y261). In words: ATG_FoxA2_CIS: Attagene CIS-FACTORIAL HepG2 Assay for human Forkhead box A2 (FOXA2) (AID 2282942). Particulars: HepG2 cis-reporter transcription factor activity, 24 h; actives raise or lower the signal. A digest of the protocol:
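In transiently transfected human HepG2 cells, promoter-driven reporter mRNA levels after 24 h chemical exposure are determined via RT-PCR with capillary electrophoresis. DMSO serves as baseline for bidirectional fitting.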

Test [14] in a line: ATG_FoxO_CIS: Attagene CIS-FACTORIAL HepG2 Assay for human Forkhead box O (FoxO) (AID 2282943). The following applies: HepG2 Attagene cis-reporter, FoxO element, mRNA; actives raise or lower the signal. A digest of the protocol:
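Read-out: fluorescence of 6-FAM-labelled reporter cDNA fragments resolved by capillary electrophoresis. Transiently transfected HepG2 cells were dosed for 24 h; activity fitted in both directions relative to DMSO controls.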

Test [15] in a line: ATG_GATA_CIS: Attagene CIS-FACTORIAL HepG2 Assay for human GATA Binding Protein (AID 2282944). The following applies: HepG2 GATA cis-element reporter, Attagene multiplex mRNA; actives raise or lower the signal. A digest of the protocol: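 Endogenous transcription factor activity was captured through cis-promoter-driven reporters in transfected HepG2 cells. After 24 h exposure, reporter transcripts were quantified by RT-PCR with fluorescent capillary electrophoresis, and responses fitted both directions against DMSO.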

Test [16] can be described thus: ATG_GLI_CIS: Attagene CIS-FACTORIAL HepG2 Assay for human Zinc Finger Protein GLI1 (AID 2282945). Particulars: HepG2, Attagene cis-factorial reporter mRNA, GLI element; actives raise or lower the signal. An outline of the steps:
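Transiently transfected HepG2 cells report endogenous transcription factor activity via cis-element-driven reporter units. After 24 h compound exposure, reporter mRNA was measured by RT-PCR with capillary electrophoresis; bidirectional fitting against DMSO baseline.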

Test [17] is described as follows: ATG_DR4_LXR_CIS: Attagene CIS-FACTORIAL HepG2 Assay for human Liver X Receptor (LXR), DR4 submotif (AID 2282929). Particulars: HepG2 Attagene DR4 cis-reporter, mRNA transcription; actives raise or lower the signal. An outline of the steps: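 Measures endogenous transcription factor activity via a DR4-driven reporter transcript in human HepG2 cells. Compounds incubated 24 h; mRNA quantified by RT-PCR and capillary electrophoresis, analysed as gain or loss of signal versus DMSO.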

Test [18] deals with Aryl hydrocarbon receptor (Homo sapiens) (UniProt P35869). In words: ATG_Ahr_CIS: Attagene CIS-FACTORIAL HepG2 Assay for human Aryl Hydrocarbon Receptor (Ahr) (AID 2282930). Particulars: HepG2 AhR cis-factorial reporter transcription; actives raise or lower the signal. A digest of the protocol:
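Read-out: reporter mRNA quantified by RT-PCR with fluorescent primer extension and capillary electrophoresis. Human HepG2 liver cells carried transfected cis-promoter reporter units and were exposed to chemical for 24 h; gain or loss fitted relative to DMSO.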

Test [19] in a line: ATG_M_61_CIS: Attagene CIS-FACTORIAL HepG2 Assay for M61 Transcription Factor (Internal Marker) (AID 2282937). The following applies: HepG2 Attagene CIS-FACTORIAL M61 internal marker reporter; actives raise or lower the signal. An outline of the steps:
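Fluorescence from labelled cDNA fragments, separated by capillary electrophoresis, quantifies reporter induction. HepG2 cells bearing transiently transfected cis-promoter MRTUs were incubated with test chemical for 24 h; DMSO defined baseline for gain/loss fitting.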

For test [20], the target named is Bile acid receptor (Homo sapiens) (UniProt Q96RI1). In words: ATG_IR1_CIS: Attagene CIS-FACTORIAL HepG2 Assay for human Nuclear Receptor Subfamily 1 Group H Member 4 (NR1H4), IR1 submotif (AID 2282946). Particulars: IR1 reporter transcription, actives raise or lower the signal. A digest of the protocol:
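Fluorescence of capillary-separated, HpaI-digested RT-PCR reporter products gave IR1-element mRNA induction in HepG2 cells 24 h after dosing. Endogenous transcription factors drove the cis-regulated reporters; activity was fitted bidirectionally against DMSO.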

SMILES strings stand for the structures. Active and inactive are the calls of the source. How the source made its calls: active means hit-call score of the fitted dose curve at least 0.9, where 1 is the maximum; inactive means score below 0.9.

Hepatocyte nuclear factor 3-beta (Homo sapiens), sequence (Q9Y261 whole entry, looked up): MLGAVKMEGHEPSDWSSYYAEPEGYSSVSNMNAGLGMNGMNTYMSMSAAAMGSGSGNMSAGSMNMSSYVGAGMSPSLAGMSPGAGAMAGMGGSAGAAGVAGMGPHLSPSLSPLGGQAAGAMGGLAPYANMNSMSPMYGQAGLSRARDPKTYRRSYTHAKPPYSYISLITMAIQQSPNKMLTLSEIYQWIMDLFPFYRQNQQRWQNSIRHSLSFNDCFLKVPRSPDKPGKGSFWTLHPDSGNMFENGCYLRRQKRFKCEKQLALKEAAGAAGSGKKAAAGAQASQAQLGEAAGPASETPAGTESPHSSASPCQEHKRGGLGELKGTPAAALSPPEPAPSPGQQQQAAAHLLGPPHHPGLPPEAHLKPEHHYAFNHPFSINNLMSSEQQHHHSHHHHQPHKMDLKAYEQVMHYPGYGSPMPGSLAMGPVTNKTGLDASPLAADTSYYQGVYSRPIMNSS
Retinoic acid receptor alpha (Homo sapiens), sequence (P10276 whole entry, looked up): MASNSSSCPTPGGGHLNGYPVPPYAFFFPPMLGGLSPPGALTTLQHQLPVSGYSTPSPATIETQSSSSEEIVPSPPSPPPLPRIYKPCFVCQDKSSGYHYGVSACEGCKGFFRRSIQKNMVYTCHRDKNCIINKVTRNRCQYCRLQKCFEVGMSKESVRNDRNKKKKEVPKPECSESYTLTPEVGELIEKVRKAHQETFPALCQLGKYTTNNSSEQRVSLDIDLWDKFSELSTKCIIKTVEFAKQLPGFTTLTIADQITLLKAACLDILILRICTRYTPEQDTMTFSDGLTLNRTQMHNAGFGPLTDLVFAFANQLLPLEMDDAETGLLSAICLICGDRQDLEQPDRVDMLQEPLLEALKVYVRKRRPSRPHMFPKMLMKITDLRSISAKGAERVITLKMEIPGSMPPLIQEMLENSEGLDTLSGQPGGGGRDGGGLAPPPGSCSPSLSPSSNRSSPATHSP
Transcription factor E2F1 (Homo sapiens), sequence (Q01094 whole entry, looked up): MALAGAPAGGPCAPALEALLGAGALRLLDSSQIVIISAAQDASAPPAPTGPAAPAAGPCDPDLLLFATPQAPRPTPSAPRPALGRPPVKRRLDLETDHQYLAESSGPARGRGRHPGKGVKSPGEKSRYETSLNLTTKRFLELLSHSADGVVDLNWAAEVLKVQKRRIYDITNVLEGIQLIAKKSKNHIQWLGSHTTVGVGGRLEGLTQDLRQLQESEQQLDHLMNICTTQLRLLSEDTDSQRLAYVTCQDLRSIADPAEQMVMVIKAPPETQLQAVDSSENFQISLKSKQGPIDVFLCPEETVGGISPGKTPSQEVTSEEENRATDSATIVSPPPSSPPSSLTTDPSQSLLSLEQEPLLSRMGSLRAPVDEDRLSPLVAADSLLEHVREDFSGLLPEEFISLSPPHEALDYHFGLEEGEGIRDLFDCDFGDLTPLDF
Bile acid receptor (Homo sapiens), sequence (Q96RI1 whole entry, looked up): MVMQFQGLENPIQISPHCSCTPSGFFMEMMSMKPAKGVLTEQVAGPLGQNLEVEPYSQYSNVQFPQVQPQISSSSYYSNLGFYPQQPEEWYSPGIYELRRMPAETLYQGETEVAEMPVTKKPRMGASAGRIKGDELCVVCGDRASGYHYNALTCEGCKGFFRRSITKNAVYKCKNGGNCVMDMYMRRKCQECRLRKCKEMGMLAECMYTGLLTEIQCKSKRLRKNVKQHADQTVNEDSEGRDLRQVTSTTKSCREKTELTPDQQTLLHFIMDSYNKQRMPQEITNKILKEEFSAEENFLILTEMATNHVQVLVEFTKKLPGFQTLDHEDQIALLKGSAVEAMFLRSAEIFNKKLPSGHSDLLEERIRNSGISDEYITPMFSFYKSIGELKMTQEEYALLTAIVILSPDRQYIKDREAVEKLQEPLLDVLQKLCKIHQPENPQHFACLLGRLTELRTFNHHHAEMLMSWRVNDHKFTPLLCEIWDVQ
Aryl hydrocarbon receptor (Homo sapiens), sequence (P35869 whole entry, looked up): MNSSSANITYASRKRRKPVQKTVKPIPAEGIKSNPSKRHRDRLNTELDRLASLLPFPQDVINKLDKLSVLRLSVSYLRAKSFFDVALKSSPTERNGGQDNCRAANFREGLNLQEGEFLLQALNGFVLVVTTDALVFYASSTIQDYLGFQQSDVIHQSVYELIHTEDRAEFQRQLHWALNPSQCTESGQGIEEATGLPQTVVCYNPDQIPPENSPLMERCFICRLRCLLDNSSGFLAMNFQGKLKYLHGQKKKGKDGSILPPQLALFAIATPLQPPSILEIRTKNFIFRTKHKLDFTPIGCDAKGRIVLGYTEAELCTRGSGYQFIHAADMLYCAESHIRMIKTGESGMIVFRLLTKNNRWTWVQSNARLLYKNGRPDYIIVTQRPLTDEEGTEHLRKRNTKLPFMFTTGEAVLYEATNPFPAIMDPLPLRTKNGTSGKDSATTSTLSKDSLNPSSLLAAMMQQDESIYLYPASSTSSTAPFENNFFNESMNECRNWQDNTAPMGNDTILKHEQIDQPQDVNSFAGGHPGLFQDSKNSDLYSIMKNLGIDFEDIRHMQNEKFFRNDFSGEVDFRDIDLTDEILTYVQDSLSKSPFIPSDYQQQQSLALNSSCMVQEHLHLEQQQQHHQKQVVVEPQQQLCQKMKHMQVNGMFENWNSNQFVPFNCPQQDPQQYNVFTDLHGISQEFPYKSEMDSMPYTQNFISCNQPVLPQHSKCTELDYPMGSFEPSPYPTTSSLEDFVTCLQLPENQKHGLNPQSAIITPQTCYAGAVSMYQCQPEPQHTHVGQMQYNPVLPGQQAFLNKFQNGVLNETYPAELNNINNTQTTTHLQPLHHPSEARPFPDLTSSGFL
CCAAT/enhancer-binding protein beta (Homo sapiens), sequence (P17676 whole entry, looked up): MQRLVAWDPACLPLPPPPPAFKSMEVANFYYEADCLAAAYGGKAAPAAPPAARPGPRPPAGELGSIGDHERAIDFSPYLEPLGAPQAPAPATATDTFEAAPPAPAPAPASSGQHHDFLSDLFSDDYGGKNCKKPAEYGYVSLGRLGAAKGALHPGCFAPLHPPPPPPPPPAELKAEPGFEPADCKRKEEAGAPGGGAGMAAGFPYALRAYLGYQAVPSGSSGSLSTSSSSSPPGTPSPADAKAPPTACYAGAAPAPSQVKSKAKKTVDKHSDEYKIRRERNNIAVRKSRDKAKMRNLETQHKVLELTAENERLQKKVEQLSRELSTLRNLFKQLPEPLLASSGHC

For `CCOC(=O)C1OC1c1ccccc1` (stereo not given), the compound was classed as inactive in test [1], in test [2], in [5], in test [6], in test [8] and in [10]. For the same compound, the compound was called inactive in test [11], in test [12], in test [13], in test [14], in test [15] and in test [16]. Moreover, the AC50 – broadly, the midpoint of the concentration-response curve, whichever way the signal moves – in test [3] is 38.6 µM (active); in test [4], 43.6 µM (active); in test [7], 49.9 µM (active); in [9], 57 µM (active).

With `CCCCC1CCC(O)CC1` (stereo not given), the compound was called inactive in test [1], in test [3], in [17], in test [18], in test [4] and in test [5]. For the same compound, the result in test [6], in [7], in [8], in [19], in test [10] and in test [11] was inactive. Also, the compound was classed as inactive in test [13], in test [14], in [15], in test [16] and in test [20].

`O=C(O)c1ccc(O)cc1`: the compound was classed as inactive in test [1], in test [3], in [17], in test [18], in test [4] and in [5]. Besides, the outcome in test [6], in test [7], in [8], in test [9], in test [19] and in [10] was inactive. Moreover, the compound was classed as inactive in [11], in test [12], in test [13], in test [14], in [15] and in [16]. For the same compound, the result in test [20] was inactive.

Take `CCOc1ccc(NC(=O)CC(C)=O)cc1`: the call in test [1], in [3], in [17], in test [4], in test [5] and in [6] was inactive. The compound was classed as inactive in test [7], in [8], in test [9], in [10], in test [12] and in test [13]. In test [16], the compound was called inactive.

Source of the values: PubChem BioAssay (EPA / NIEHS).
